Reference: PubChem BioAssay (Tox21)
Records with an inconclusive call do not appear. A number with no mark means an inactive call. Calls follow the shape of the full dose curve.

Assay: qHTS assay to identify small molecule agonists of the progesterone receptor (PR) signaling pathway - cell viability counter screen (AID 1346799); also: nearly all actives have a fitted effect of over 45% in size
Conditions: PR-UAS-bla HEK293T viability, CellTiter-Glo luminescence, 16 h; series mostly up to 92.4 µM; activity change, negative = cytotoxicity: at the top concentration
Source text: National Center for Advancing Translational Sciences [NCATS]
NIH Chemical Genomics Center [NCGC]
U.S. Environmental Protection Agency [EPA]
National Institutes of Environmental Health Sciences [NIEHS]
National Toxicology Program [NTP]
U.S. Food and Drug Administration [FDA]
Progesterone receptor (PR), a nuclear hormone receptor, plays an important role in development, metabolic homeostasis and reproduction. It is activated by the steroid hormone progesterone. Endocrine disrupting chemicals (EDCs) and their interactions with steroid hormone receptors like PR causes disruption of normal endocrine function. To identify the compounds that stimulate PR signaling, a PR-UAS-bla GripTite cell line i.e. PR-UAS-bla HEK293T (Invitrogen, Carlsbad, CA, USA) containing a beta-lactamase reporter gene under the control of an UAS response element was used to screen Tox21 10K compound library. The cytotoxicity of the Tox21 compound library against the PR-bla cell line was tested in parallel by measuring the cell viability using CellTiter-Glo assay in the same wells.
Tox21 Assay Protocol Summary:
PR-UAS-bla HEK293T cells were dispensed at 3,000 cells/5 uL of assay medium containing 2% charcoal stripped FBS per well into black wall/clear-bottom 1536-well plates using a Multidrop Combi (ThermoFisher Scientific, Waltham, MA) dispenser. After the assay plates were incubated at a 37C and 5% CO2 for 6 hr, 23 nL of compounds dissolved in DMSO, positive controls or DMSO only was transferred to the assay plate by a Pintool station (Kalypsys, San Diego, CA). The plates were incubated at 37C and 5% CO2 for 16 hr. Then 1 uL of LiveBLAzer B/G FRET substrate was added using a Flying Reagent Dispenser (FRD, Aurora Discovery, San Diego, CA), the plates were incubated at room temperature for 2 hours, and fluorescence intensity was measured by an Envision plate reader (PerkinElmer, Shelton, CT). For cell viability readout that measures cytotoxicity, 4 uL/well of CellTiter-Glo reagent was added into the assay plates using a FRD. After 30 min incubation at room temperature, the luminescence intensity in the plates was measured using a ViewLux (PerkinElmer) plate reader.
% is scaled to controls: 0 for no effect and ±100 for the full control effect.

SMILES | activity change, negative = cytotoxicity
CCOP(=S)(OCC)Oc1ncn(-c2ccccc2)n1 | 17.7%
CNC(=O)Oc1c(C(C)(C)C)cc(C)cc1C(C)(C)C | -4.47%
C=C(C)[C@@H]1CC=C(C=O)CC1 | -9.76%
CN1C[C@@H](NS(=O)(=O)N(C)C)C[C@@H]2c3cccc4c3c(cn4C)C[C@H]21 | -12.6% [at 42.5 µM]
CC(C=O)Cc1ccc2c(c1)OCO2 (stereo not given) | 15.1%
CCS(=O)(=O)CCSP(=O)(OC)OC | -5.37%
N#Cc1c(Cl)cccc1Cl | -28.3%
CNC(=O)N(C)c1nc2ccccc2s1 | -25.5%
CC1CCC(=O)O1 (stereo not given) | -14.3%
OC(c1ccccc1)(c1ccccc1)C1CCNCC1 | -14.5% [at 42.5 µM]
CC(CCc1ccccc1)NC(C)C(O)c1ccc(O)cc1 (stereo not given) | -2.52% [at 42.5 µM]
CC(C)[N+](=O)[O-] | 1.36%
ClCCOCOCCCl | 0.517%
COC(=O)c1ccccc1S(=O)(=O)NC(=O)Nc1nc(C)cc(C)n1 | 8.63%
CCC1(c2ccccc2)C(=O)NC(=O)NC1=O | 4.04%
ClC(Cl)C(Cl)Cl | -2.34%
COc1cc(OC)nc(Sc2cccc(Cl)c2C(=O)O)n1 | 10.5%
C=C(C)CN(CC)c1c([N+](=O)[O-])cc(C(F)(F)F)cc1[N+](=O)[O-] | -3.95%
CC(C)CC#N | 34.1%
CCOP(=O)(N=C1SCCS1)OCC | -7.22%

SMILES | activity change, negative = cytotoxicity
CCNc1nc(NC(C)C)nc(OC)n1 | 2.7%
CC(=O)CC(c1ccc(Cl)cc1)c1c(O)c2ccccc2oc1=O (stereo not given) | -1.97%
C[C@]12CC[C@H]3[C@@H](CC=C4C[C@@H](O)CC[C@@]43C)[C@@H]1CC[C@@H]2O | -0.133% [at 42.5 µM]
CC(C)COP(=O)(OCC(C)C)OCC(C)C | 1.77%
Oc1c(Cl)cccc1Cl | -0.777%
CS(=O)(=O)c1cc(C(F)(F)F)ccc1C(=O)c1cnoc1C1CC1 | -6.96%
CCC(=O)c1ccccc1 | -0.119%
COC(=O)C1=CCCN(C)C1 | -1.43% [at 42.5 µM]
COc1cc(OC)nc(NC(=O)NS(=O)(=O)c2ncccc2OCC(F)(F)F)n1 | 1.14%
CCOC(=O)N(C)C(=O)CSP(=S)(OCC)OCC | 2.65%
O=[N+]([O-])c1ccc2c3c(cccc13)CC2 | -8.45%
CN1CCC(O)(c2ccc(F)cc2)C(C(=O)c2ccc(F)cc2)C1 (stereo not given) | -7.6% [at 42.5 µM]
CCC(=O)C(CCN(C)C)(c1ccccc1)c1ccccc1 | -18.5% [at 42.5 µM]
[Cl][Sn]([Cl])([Cl])[Cl] | 0.141%
Nc1cnn(-c2ccccc2)c(=O)c1Cl | -4.09%
CCSC(=O)N(CC)C1CCCCC1 | 1.41%
ClC(Br)Br | -0.61%
OCCSCSCCO | -5.2%
BrCCCCCCBr | -6.68%
CCN(CC)c1nc(C)cc(OP(=S)(OC)OC)n1 | 3.09%
